# Measurements as given in PubChem BioAssay (NCI).
# This is part of a sample that, as a whole, favours compounds with a hit. Of some 83,000 tested, about 20% had one in any assay.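 Assay: single dose, 48 h. Readout: percent growth (0 = no net growth; negative = cell death). Active: <10.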 Active and inactive are the calls of the source.
# Tested on: M14 melanoma
# Assay: NCI-60 one-dose screen, 48 h (100 = growth as untreated, 0 = no growth, -100 = all killed)
# Conditions: 10 µM
row,SMILES,growth
1,O=C1CC(c2cccc(-c3cccnc3)c2)=Nc2ccc(Br)cc2N1,37.8% (inactive)
2,CCCOCC(O)CNCCN (centres undefined),109% (inactive)
3,COc1ccc(C2C=C(c3ccc(Cl)c(Cl)c3)N=C3SC(C)=CN32)cc1 (centres undefined),97.3% (inactive)
4,COC(=O)c1cnc2c(c1)Oc1ccccc1-c1ccnn1-2,98.8% (inactive)
5,CCCCC(CC#N)(CCC)CCC,97.4% (inactive)
6,COc1cc(OC)cc(N2CCN(C(=O)Nc3nc4cc(F)ccc4nc3OC)CC2)c1,1.15% (active)
7,CCOC(=O)Nc1ccc2c(c1)C(=O)N(CC)c1ccccc1O2,11.1% (inactive)
8,C=C[C@]1(C)C=C2C(=O)[C@@]3(O)OC(=O)[C@@]4(CCCC(C)(C)[C@H]34)[C@@]2(O)CC1,-89% (active)
9,Cc1ccc2c3c(cccc13)-c1ccccc1C2=O,98.6% (inactive)
10,CCN(CC)CCn1c(=N)n(CC(O)c2ccc(Cl)c(Cl)c2)c2ccccc21 (centres undefined),-58.6% (active)
11,COc1cc(Nc2ccnc(N3CCN(c4ccnc5cc(Cl)ccc45)CC3)n2)cc(OC)c1,-3.5% (active)
12,O=C1CC[C@@H](C(=O)N[C@H]2CSSC[C@@H](C(=O)NCCc3ccccc3)NC(=O)[C@H](Cc3ccccc3)NC(=O)[C@@H]3CCCN3C(=O)[C@@H]3CCCN3C2=O)N1,97.8% (inactive)
13,COc1cc(C(c2c[nH]c3ccccc23)N2CCCC2)ccc1OCc1ccccc1 (centres undefined),88.2% (inactive)
14,Cc1ccc(/C=C2\CN(Cc3cn(CCNc4ccnc5cc(Cl)ccc45)nn3)C/C(=C\c3ccc(C)cc3)C2=O)cc1,-41.7% (active)
